# Screening data: PubChem BioAssay, National Center for Advancing Translational Sciences (NCATS)
# A selection: hits, their analogues and other compounds. The true share with any hit is near 2.4%.
# TDP1 inh – qHTS Assay for Inhibitors of Tyrosyl-DNA Phosphodiesterase (TDP1); Tyrosyl-DNA phosphodiesterase 1 (Homo sapiens), Q9NUW8; recombinant TDP1, AlphaScreen DNA substrate cleavage; Potency, µM (top dose mostly 130 µM), usual class: inhibitors; actives 0.28% (n = 350,000); note: nearly all actives have a fitted effect of over 40% in size
#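 Enzyme-compound mixtures sat 15 min at room temperature, followed by a 5 min reaction with 15 nM final substrate and 10 min with AlphaScreen beads. Recombinant human Tdp1 was used at 1 nM final.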
# FEN1 inhibitor – qHTS Assay for the Inhibitors of Human Flap endonuclease 1 (FEN1). P39748. Recombinant FEN1 flap cleavage, fluorescence, 15 min. Potency, µM (series often up to 114 µM), actives largely listed as inhibitors. actives 0.35% (n = 390,000); note: nearly all actives have a fitted effect of over 65% in size
# Target sequence (P39748 whole entry, looked up): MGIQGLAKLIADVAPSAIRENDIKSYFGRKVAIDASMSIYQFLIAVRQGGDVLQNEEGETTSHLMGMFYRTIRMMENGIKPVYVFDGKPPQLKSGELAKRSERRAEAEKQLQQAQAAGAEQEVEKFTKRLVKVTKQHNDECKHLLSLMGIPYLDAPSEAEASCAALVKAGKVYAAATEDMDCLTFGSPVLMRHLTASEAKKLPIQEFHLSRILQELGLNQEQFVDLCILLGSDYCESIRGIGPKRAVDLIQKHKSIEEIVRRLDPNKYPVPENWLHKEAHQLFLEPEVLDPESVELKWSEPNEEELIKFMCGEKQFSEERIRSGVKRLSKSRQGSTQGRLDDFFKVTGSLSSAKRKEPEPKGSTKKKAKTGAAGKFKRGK
#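 Enzyme 10 nM, 15 min RT preincubation with compound; start with substrate 50 nM final; reads at 0 and 15 min; qHTS titration, four-parameter Hill fit.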
# POLK inh – qHTS for Inhibitors of Polymerase Kappa; DNA polymerase kappa (Homo sapiens), Q9UBT6; purified Pol kappa, fluorescent DNA synthesis assay, 10 min; Potency, µM (series often up to 107 µM), actives largely listed as inhibitors; actives 0.53% (n = 400,000)
#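 Activity was followed as the change in fluorescence between reads at 0 and 10 min after starting the reaction with 50 nM substrate. Beforehand, 10 nM polymerase had been preincubated with compound for 15 min at room temperature.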
# POLI inh – qHTS for Inhibitors of Polymerase Iota; Pol iota fluorescent replication assay, 10 min; AID 588590, 2011; Potency, µM (highest dose often 115 µM), actives largely listed as inhibitors; DNA polymerase iota (Homo sapiens), Q9UNA4; actives 1% (n = 390,000)
#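 Pol iota at 10 nM preincubated 15 min with compounds at room temperature; reaction started with fluorescent substrate, 50 nM final. Fluorescence read kinetically at 0 and 10 min; buffer-only wells as negative control.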
# Pol eta inh – qHTS for Inhibitors of Polymerase Eta. actives 1.2% (n = 390,000). recombinant Pol eta, fluorescent DNA replication assay. Potency, µM (highest dose often 114 µM), most hits filed as inhibitors. DNA polymerase eta (Homo sapiens), Q9Y253
#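 Fluorescent replication assay: 50 nM final substrate added after a 15 min room-temperature compound preincubation with 10 nM enzyme. Signal taken at 0 min and again at 10 min.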
# POLB inh – qHTS Assay for Inhibitors of DNA Polymerase Beta; Pol beta primer extension/strand displacement, fluorescence kinetic; Potency, µM (top dose mostly 114 µM), most hits filed as inhibitors; actives 1.3% (n = 340,000); AID 485314, 2010
#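 Pol beta (10 nM) was preincubated with compound for 15 min at room temperature. The reaction was then started with 50 nM substrate and read immediately and after a further 10 min at room temperature.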
# Numbers stand for hits; i = inactive; ? = inconclusive; nt = no result given; ! = a repeat was not active; [ ] = remark or other dose. Calls come from the whole dose curve; as a rule, active = well fitted curve in the direction sought with a large enough effect; inconclusive = small, poorly fitted or top-dose-only effect, or another doubt; inactive = no such curve, though single readings can be large; an effect the other way counts as inactive or inconclusive.
SMILES,TDP1 inh,FEN1 inhibitor,POLK inh,POLI inh,Pol eta inh,POLB inh
COc1ccccc1N1CCN(C(CNC(=O)C(=O)NCCc2ccccc2)c2cccnc2)CC1 (stereo not given),i,?,i,i,i,?
CC(NS(=O)(=O)c1ccccc1[N+](=O)[O-])c1ccccn1 (stereo not given),nt,i,i,i,nt,nt
N.N.O=C(O)C1(C(=O)O)CCC1.[Pt],nt,nt,22µM,i,i,i
O=C(Cn1cnc2scc(-c3ccccc3)c2c1=O)NCc1ccco1,i,i,?,56µM,22µM,28µM
Cc1ccc(-c2csc3ncnc(OCC(=O)NC(=O)NCc4ccco4)c23)cc1,i,i,i,?,79µM,40µM
O=C(CN1C(=O)CC(c2ccco2)Sc2ccccc21)Nc1ccccc1F (stereo not given),i,i,i,45µM,?,i
CCC(C)NC(=O)C1CCN(C(=O)c2cc3sccc3n2Cc2ccc(Cl)cc2)CC1 (stereo not given),i,i,i,?,i,i
CC(O)C1CCC2C3CCC4CC(O)CCC4(C)C3CCC12C (stereo not given),i,nt,i,nt,nt,nt
COc1ccc(Cc2nc3ccc(S(=O)(=O)N4CCOCC4)cc3[nH]2)cc1OC,i,i,i,i,i,i
Cc1ccc(C(=O)N/N=C/c2ccc([N+](=O)[O-])s2)cc1,?,i,i,?,i,28µM
C[C@@H]1NC(=O)c2cc([N+](=O)[O-])cc(I)c2OCC[C@@H](C(N)=O)NC(=O)[C@H](CCC(=O)O)NC1=O,i,nt,nt,nt,nt,i
COc1ccc2[nH]c3c4c(ccc3c2c1)C(=O)C=CC4=O,i,i,i,32µM,?,i
Cc1ccc(S(=O)(=O)NCCc2cn3c(C)csc3n2)cc1,i,i,i,i,i,i
Cc1ccc2nc(C)c3c(c2c1)COC3,i,i,i,i,i,i
CN(C)c1ccc(CC2C(=O)Nc3ccccc32)cc1 (stereo not given),i,i,i,25µM,i,i
CCCCCC(=O)Nc1cccc(C2=NOC3(C2)C[C@@H](C(N)=O)N(C(=O)c2ccc(OC)cc2)C3)c1 (stereo not given in full),i,i,i,i,i,i
Cc1occc1C(=O)N1CCN(c2ccc(Cl)cc2)CC1,i,i,i,i,i,i
CCn1c2ccccc2c2cc(/C=N/n3c(-c4cc(C)[nH]n4)n[nH]c3=S)ccc21,i,?,i,?,?,50µM
CCC(=O)N1CCc2cc(Br)cc(S(=O)(=O)CCC(=O)NCc3ccc(C)cc3)c21,i,i,i,i,i,i
CCCCn1c(=O)[nH]c2nc3cc(N)ccc3nc2c1=O,i,?,i,1.3µM,i,5.6µM
COc1ccc(-c2c(C)nn3c(C(F)(F)F)cc(-c4ccccc4)nc23)cc1,i,i,i,i,i,i
O=C(CN1C(=O)NC2(CCCCC2)C1=O)Nc1cccc(Cl)c1Cl,i,i,i,i,i,nt
CCc1ccc(NS(=O)(=O)c2ccc3[nH]cc(C(=O)NCCCOC(C)C)c(=O)c3c2)cc1,nt,i,?,?,?,40µM
CCOc1ccc(-c2cnc(NCc3ccc(C(F)(F)F)cc3)n2C)cc1,i,?,i,i,i,i
CC(C)C[C@@H](CNCC(=O)[C@H](Cc1c[nH]c2ccccc12)NC(=O)c1[nH]cnc1C(=O)N[C@H](CN)CC(C)C)NC(=O)c1nc[nH]c1C(=O)N[C@@H](CC(=O)O)C(=O)O,nt,i,?,?,50µM,nt
Oc1cc2c(c(Cl)c1O)CCNCC2c1ccccc1 (stereo not given),i,i,i,32µM,?,?
Cc1nn2c(=O)cc(COc3ccc(/C=C(\C#N)C(=O)Nc4ccccc4C)cc3)nc2s1,nt,i,?,20µM,i,?
CCOc1ccc2nc3cc(N)ccc3c(N)c2c1,i,nt,22µM,nt,nt,nt
CCN(CC)S(=O)(=O)c1cc(NC(=O)c2ccc(Br)s2)ccc1C,i,i,i,i,i,i
